Bioassay records from PubChem.
eIF4E 4G PPI: inhibitors of eIF4E and eIF4G interaction in translation initiation | inhibition, % at 21.7 µM | P63073+Q04637 | TR-FRET eIF4E-eIF4GI(517-606) binding, 2 h | hit rate 0.37% among 220,000;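 active = inhibition above about 30%, limit read from the data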;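 note: 0% = full FRET control wells and 100% = background wells lacking eIF4GI fragment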
14-3-3 Bad PPI: disrupts binding of bovine 14-3-3 zeta to phospho-Bad peptide. P63103. AID 781. inhibition, % at 21.7 µM. hit rate 0.71% among 220,000. TR-FRET 14-3-3zeta/Dy647-pBad peptide displacement, 1 h;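 active = inhibition above about 70%, limit read from the data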;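 note: 0% = full 14-3-3 plus peptide FRET controls and 100% = background without 14-3-3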
Bim-Mcl-1: human Bim-Mcl-1 interaction inhibition; AID 1009; Q07820; hit rate 0.1% among 190,000; Bead-based flow cytometry, Bim peptide-Mcl-1 binding; inhibition, % at 10 µM; in the data active = inhibition above about 40%;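 note: 0% = no compound tracer wells and 100% = peptide blocker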
Mcl1 Noxa PPI: disrupts binding of human Mcl-1 to Noxa peptide; hit rate 1.5% among 220,000; inhibition, % at 21.7 µM; AID 1022; TR-FRET Mcl-1/Noxa peptide binding, 2 h; Q07820;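 active = compounds that cut the protein-peptide binding signal by more than 50% relative to plate controls in a single-dose test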;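 note: His-tagged Mcl-1 with rhodamine Noxa BH3 peptide and terbium anti-His antibody; 0% = Mcl-1 plus Noxa peptide wells and 100% = peptide-only wells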
Hck-Nef inh: human Hck-Nef kinase inhibition. inhibition, % at 20 µM. Recombinant Hck-YEEI plus Nef, Z-Lyte FRET kinase assay. hit rate 0.68% among 220,000;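 active = Hck-Nef kinase inhibition above about 50%, limit read from the data; inactive = inhibition below that limit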;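 note: 0% = DMSO with Hck plus Nef and 100% = Hck alone without Nef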
Mcl1-Bid inh: Mcl-1/Bid interaction inhibition; TR-FRET Mcl-1/Bid-Dy647 peptide binding, 1536-well; AID 1021; Q07820; hit rate 0.97% among 220,000; inhibition, % at 21.7 µM;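 active = compounds that cut the binding signal by more than half at the single screening dose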;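 note: His-tagged Mcl-1 with europium anti-His antibody binding Bid BH3 peptide; 0% = Mcl-1 plus peptide wells and 100% = peptide-only wells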
Hck Nef conf: Hck-Nef kinase inhibition, confirmation. shares compounds with Hck-Nef inh. Recombinant Hck-YEEI:Nef, Z-Lyte FRET kinase assay. calls only at 10 µM. hit rate 28% among 1,300. AID 463188;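 active = average inhibition of at least 50%, with Z-scores no higher than 3 in both the phospho-tyrosine peptide and fluorescence counterscreens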
* = called active by the depositor; i = inactive; / = not tested or not shown; + = active, no number; [ ] = dose if it differs, or a comment. In the library only some 3.5% were active in any assay of this set; here they are far more common.

SMILES	eIF4E 4G PPI	14-3-3 Bad PPI	Bim-Mcl-1	Mcl1 Noxa PPI	Hck-Nef inh	Mcl1-Bid inh	Hck Nef conf
O=c1cc(-c2ccccc2)nc2c(-c3ccccc3)c(C(F)(F)F)[nH]n12	2	-2	/	30	57*	-28	i
COc1ccc(CN(Cc2ccc(C(=O)O)cc2)C(=S)Nc2ccc(C)cc2)cc1OC	0	-4	-3	2	30	-26	/
CCC(Sc1nc2ccccc2c2nc3ccccc3n12)C(=O)NCc1ccco1 (stereo not drawn)	8	78*	-1	5	70*	-16	+
CCN(CC)C(=O)NC1CCCCCCC1	-8	-10	1	10	-11	-37	/
COc1ccc2nc(C)cc(SCC(=O)Nc3c(C)cccc3C)c2c1	13	41	-2	-7	78*	68*	i
CC1(OC(=O)C2CCCC2)C(=O)C=C2C=C(c3ccsc3)OC=C2C1=O (stereo not drawn)	12	2	/	51*	62*	-17	+
COc1ccc(/C=C2\C(=O)ON=C2c2cccc([N+](=O)[O-])c2)cc1	3	-5	-2	47	53*	-68	i
COc1ccccc1C1C([N+](=O)[O-])=CC([N+](=O)[O-])=CN1C (stereo not drawn)	9	-7	-2	11	-2	-45	/
CSc1nc(N(C)CCO)c2sc3nc(-c4ccco4)c4c(c3c2n1)CCC4	26	9	8	103*	89*	93*	i
COc1ccc(C(=O)Nc2nc3cc4c(cc3s2)OCCO4)c(OC)c1	13	18	/	28	18	50	/
C(=N\Nc1ncnc2sc3c(c12)CCC3)/c1ccncc1	-6	-7	5	4	51*	-35	i
Cc1nc2c(ccc3nc(NC(=O)C4CC4)sc32)s1	1	-5	-1	1	54*	-4	i
NC(=O)C(=O)N/N=C/c1c(F)c(F)c(F)c(F)c1F	4	14	-1	11	2	-24	/
C/C(=N\NC(=O)c1ccc(N/N=C(\C)c2ccc(O)cc2)cc1)c1ccc(O)cc1	-3	1	/	46	-29	-76	/
COc1ccc(C2CC(c3ccccc3)=NN2c2ccc(S(N)(=O)=O)cc2)cc1OC (stereo not drawn)	2	16	0	17	74*	5	i
O=c1c2c(nc3cc(-c4ccccc4Cl)[nH]n13)CCS2	3	-10	0	34	27	-32	/
O=C(c1cccs1)N1CCN(Cc2ccncc2)CC1	7	73*	0	17	1	12	/
Cc1cc2oc(C(=O)Nc3ccc(S(N)(=O)=O)cc3)c(C)c2cc1Cl	3	-6	3	12	23	-9	/
CSc1nnc(-c2ccc(C(F)(F)F)nc2C)o1	-3	-2	/	7	13	-5	/
CCCCc1nnc(NC(=O)COc2ccc3c(C)cc(=O)oc3c2)s1	0	12	/	19	19	11	/
COc1ccc(NC(=O)Cn2cnc3sc(C)c(S(=O)(=O)N4CCN(C)CC4)c3c2=O)cc1OC	0	-2	-2	5	20	-10	/
CCc1c(C)c2cc(Cl)c(O)c(CN(C)C)c2oc1=O	0	-2	2	-8	123*	5	/
Cc1cccc(NC(=O)COc2ccc(/C=C\c3[nH]c(=O)[nH]c(=O)c3[N+](=O)[O-])cc2)c1	18	1	0	34	62*	-50	/
C/C(=N\NC(=O)c1cccc(N/N=C(\C)c2cc(O)ccc2O)c1)c1cc(O)ccc1O	-8	-8	5	100*	57*	-6	i
CN(c1cccc(NC(=O)CN(c2cccc(F)c2)S(C)(=O)=O)c1)S(C)(=O)=O	0	-3	-4	4	4	-8	/
SMILES	eIF4E 4G PPI	14-3-3 Bad PPI	Bim-Mcl-1	Mcl1 Noxa PPI	Hck-Nef inh	Mcl1-Bid inh	Hck Nef conf
CCOC(=O)c1ccc(NC(=O)C2(c3ccc(OC)cc3)CCOCC2)cc1	-1	-2	1	1	1	-5	/
COc1ccc(CN2C(=O)c3ccccc3C2C(=O)NCc2cccnc2)c(OC)c1 (stereo not drawn)	13	4	-2	11	-2	-50	/
COc1ccc(/C=N/NC(=O)c2cc(C(C)(C)C)[nH]n2)cc1COc1ccc(F)cc1F	-3	-4	2	3	58*	2	i
COc1ccc(NC(=O)Cc2ccc(C)c(C)c2)cc1Cl	-2	-2	0	3	15	-21	/
Clc1nc(Cl)nc(N(c2ccccc2)c2ccccc2)n1	19	5	-1	35	4	51*	/
Oc1ccc(/C=N/Nc2ccnc3cc(Cl)ccc23)c(O)c1	0	66	/	88*	16	57*	/
COc1ccc(OC)c(NC(=O)Cn2cc(C#N)c3cc(Br)ccc32)c1	-19	14	-1	15	69*	11	i
COc1ccc(NC(=O)Cn2cc(C#N)c3ccccc32)cc1	0	-15	0	14	23	-31	/
O=C1NN(c2ccc(Cl)cc2)C(=O)/C1=C\c1ccc(-c2cccc(C(=O)O)c2)o1	32*	64	0	81*	53*	21	i
CCCc1nc(SCC(=O)NNC(=O)C2CCCCC2)c2ccccc2n1	-3	16	0	7	75*	40	i
NNC(=O)CS(=O)(=O)CS(=O)(=O)CC(=O)NN	-2	-4	/	11	17	-41	/
Cc1cccn2c(=O)c3cc(C(=O)O)n(C)c3nc12	6	8	1	23	52*	20	i
CCN1CCCc2cc(CN(CCN3CCOCC3)C(=S)Nc3ccc(OC)cc3)ccc21	-3	-2	-3	50	54*	-92	i
O=C(Nc1ccc(F)cc1)C1CCN(S(=O)(=O)c2cccs2)CC1	-2	6	0	2	20	10	/
COc1ccc(NC(=O)c2nc[nH]c2C(=O)N[C@@H](C)C(=O)OC(C)(C)C)cc1	3	-4	/	-8	53*	-28	i
Nc1ccc(-c2nc3ccc(N)cc3s2)cc1	-7	7	/	39	61*	-60	i
Cc1ccc(-c2nc(N/N=C/c3ccccc3[N+](=O)[O-])c3ccccc3n2)cc1	9	48	-3	2	56*	-1	i
CCOC(=O)c1cc(CC)sc1NC(=O)COc1ccc2c(C)cc(=O)oc2c1	-1	17	-8	-28	55*	38	i
CN1CCN(c2nc(-c3cccnc3)nc3ccccc23)CC1	1	13	0	50	1	-11	/
c1cc2c3c(cccc3c1)C(N1CCCCCC1)=N2	-2	5	-5	0	2	-28	/
